These results are taken from the OligoGym collection.
Further: reference of the scale not given here.

The first test deals with FKBPL. The test can be described thus: pooled miR-30 sensor sort-seq; sequence = guide strand. Particulars: shRNA.
As to TTCCTTCTCGCTAGTCTCCAGC, the sensor-assay potency score (higher = more potent) is -1.31.

On to TTGGCATGAAGGACAGTTCGTT, for which the sensor-assay potency score (higher = more potent) is 0.00211.

In turn, TGACACATGGACTCCAAGCATT came in with a sensor-assay potency score (higher = more potent) of -1.29.

TTGAGTATGCTCTAGAATTTGG registered a sensor-assay potency score (higher = more potent) of -0.551.

Regarding TTCCTCACCTTGACACATGGAC, the sensor-assay potency score (higher = more potent) is -0.29.

ATGAAGGACAGTTCGTTCTGGA: the sensor-assay potency score (higher = more potent) was determined as 0.322.

For TTTCGGTAGGAGGGTCTCGGGG, the sensor-assay potency score (higher = more potent) is -1.79.

For the sequence ATCTTCTTGACAAAGCTCCCAT, the sensor-assay potency score (higher = more potent) is -0.554.

Sequence TAGTTAGCTCTGTCCAGCCCTC gave a sensor-assay potency score (higher = more potent) of -1.24.

As for TCTATCGCCAGCACCTTCTTGA, the sensor-assay potency score (higher = more potent) was 0.068.

On to TAATCTGAATAACTGAATCAAG, for which the sensor-assay potency score (higher = more potent) was -1.19.

On to TTCGGTAGGAGGGTCTCGGGGC, for which the sensor-assay potency score (higher = more potent) was -0.399.

Another test addresses FKTN. The description is as above. Particulars: shRNA.
For the sequence TAAATAGTGCTTGTAGTAGTAC, the sensor-assay potency score (higher = more potent) was -0.0376.

TACTTCTTCTACAAAGTGCATT gave a sensor-assay potency score (higher = more potent) of -0.78.

The sequence ATGTCTACAAACTCAGTCCAGC displayed a sensor-assay potency score (higher = more potent) of -1.47.

For TTGACTTGTTCAAAGTTCTTAT, the sensor-assay potency score (higher = more potent) is -0.62.

For TAGTACAACTGAAACAGCAGAA, the sensor-assay potency score (higher = more potent) amounted to 0.161.
